Data as given in PubChem BioAssay (Tox21).
Values joined by “and” are separate entries in the source; they are usually repeats but may differ in a detail not shown here. Equal entries are not always repeated. Inconclusive results are not listed. Entries that show only a call come without a potency. Active and inactive are the calls of the source. Calls follow the shape of the full dose curve.

Test: qHTS assay for small molecules that induce genotoxicity in human embryonic kidney cells expressing luciferase-tagged ATAD5 - cell viability (AID 651634); also: nearly all actives have a fitted effect of over 25% in size
Conditions: HEK293T ATAD5-luc cells viability, CellTiter-Fluor, 15.5 h; series mostly up to 83.3 µM
From the text: National Center for Advancing Translational Sciences [NCATS]
NIH Chemical Genomics Center [NCGC]
U.S. Environmental Protection Agency [EPA]
National Institutes of Environmental Health Sciences [NIEHS]
National Toxicology Program [NTP]
U.S. Food and Drug Administration [FDA]
Enhanced Level of Genome Instability Gene 1 (ELG1; human ATAD5) protein levels increase in response to various types of DNA damage. Using a luciferase reporter-gene tagged with ElG1, a cell-based assay [developed by Kyungjae Myung, NHGRI, NIH] was used to measure the induction of ATAD5 in human embryonic kidney cells (HEK293T). So, increase in luciferase activity can be used to identify the compounds that cause genetic stress. In addition to genotoxicity, these cells were also used to test for cytotoxicity by measuring the protease activity within live cells.
Tox21 Assay Protocol Summary:
For cytotoxicity screening, 2,000 cells in 5 uL/well were dispensed into white, solid-bottom 1536-well plates using a Multidrop Combi (Thermo Scientific) dispenser. Following transfer of 23 nL compound or DMSO vehicle by a pin tool, the plates were incubated 15.5 hr at 37C and 5% CO2. 1 ul CellTiter-Fluor reagent (Promega, Madison, WI) was then added to each plate and following 30 min incubation at 37C, fluorescence intensity was quantified on a ViewLux CCD-based plate reader.
Potency is read from the fitted curve at half-maximal effect.

Row | SMILES | Potency
1 | CC(O)COc1ccccc1 (stereo not given) | inactive
2 | CC(C)CC(C)CC(O)CC(C)C (stereo not given) | inactive
3 | COCCOCCOC | inactive
4 | OCCCc1ccccc1 | inactive
5 | O=c1cc[nH]c(=O)[nH]1 | inactive
6 | C=CC(=O)NC(C)(C)CS(=O)(=O)O | inactive
7 | COCC(C)N (stereo not given) | inactive
8 | COc1cc(O)c(C(=O)c2ccccc2)cc1S(=O)(=O)O | inactive
9 | Cc1c(N(C)C)c(=O)n(-c2ccccc2)n1C | inactive
10 | O=C(O)Cc1cccc2ccccc12 | inactive
11 | COc1ccccc1NC(=O)CC(C)=O | inactive
12 | Cc1cccc(Nc2cc(Cl)nc(SCC(=O)O)n2)c1C | inactive
13 | COc1cc2c(c(OC)c1OC)-c1ccc(OC)c(=O)cc1[C@@H](NC(C)=O)CC2 | 335 nM (active) and 9.6 nM (active) and 7.7 nM (active)
14 | C[C@]12CC[C@@H]3c4ccc(O)cc4C[C@@H](CCCCCCCCCS(=O)CCCC(F)(F)C(F)(F)F)[C@H]3[C@@H]1CC[C@@H]2O (stereo not given in full) | inactive
15 | O=C(O)CCCCC1CCSS1 (stereo not given) | inactive
16 | CCCCOCCOCCOC(C)=O | inactive
17 | CCOCCO | inactive
18 | Cc1ccc(O)c(-n2nc3ccccc3n2)c1 | inactive
19 | C[C@]12C=CC(=O)C=C1CC[C@@H]1[C@@H]2C(=O)C[C@@]2(C)[C@H]1CC[C@]2(O)C(=O)CO | inactive
20 | C#C[C@]1(O)CC[C@H]2[C@@H]3CCc4cc(O)ccc4[C@H]3CC[C@@]21C | 15.2 µM (active)

Row | SMILES | Potency
21 | Cc1c(N(C)CS(=O)(=O)O)c(=O)n(-c2ccccc2)n1C | inactive
22 | COC(=O)c1ccc(O)cc1 | inactive
23 | O=[N+]([O-])c1ccc(O)cc1 | 56.6 µM (active)
24 | NC(=O)c1ccc([N+](=O)[O-])cc1Cl | inactive
25 | C1CNCCN1 | inactive
26 | CCCCOC(=O)CCCCCCCCC(=O)OCCCC | inactive
27 | NCCNc1cccc2ccccc12 | inactive
28 | CCCCCCCCOc1ccc(C(=O)c2ccccc2)c(O)c1 | inactive
29 | CCCCC/C(C=O)=C\c1ccccc1 | inactive
30 | NC(=O)OCC(COC(N)=O)c1ccccc1 | inactive
31 | CC1=C(/C=C/C(C)=C/C=C/C(C)=C/C(=O)O)C(C)(C)CCC1 | inactive
32 | CCN(CC)CCOC(=O)c1ccc(N)cc1 | inactive
33 | CCN1CCCC1=O | inactive
34 | CC(=O)c1ccc(S(=O)(=O)NC(=O)NC2CCCCC2)cc1 | inactive
35 | Cc1cccc2ccccc12 | inactive
36 | CO[C@H]1C=CO[C@@]2(C)Oc3c(C)c(O)c4c(O)c(c(/C=N/N5CCN(C)CC5)c(O)c4c3C2=O)NC(=O)/C(C)=C\C=C[C@H](C)[C@H](O)[C@@H](C)[C@@H](O)[C@@H](C)[C@H](OC(C)=O)[C@@H]1C | 23.7 µM (active) and 48.8 µM (active) and 39 µM (active)
37 | NC(N)=NC(N)=NCCc1ccccc1 | inactive
38 | CC(=O)/C=C/C1=C(C)CCCC1(C)C | inactive
39 | COc1ccc(O)cc1 | inactive
40 | CC(C)Cc1ccc(C(C)C(=O)O)cc1 (stereo not given) | inactive
